Among all 69,000 compounds or so, about 8,600 (12%) showed an effect of 50% or more. The full list was thinned out, with strong results kept by preference.

This experiment concerns Plasmodium berghei. Nature of the experiment: Screen against P. berghei liver stage (PbLuc), transformed with Luciferase, at 10uM. The note with it: tested at 10 uM. It counts as functional, HepG2.
Take `Cc1cc(CN2C[C@@H]3CC[C@H]2CN(Cc2c(C)noc2C)C3)ccc1F`: the INHIBITION is recorded as -63.6%.

For `Cc1ccc(-n2nnc(C(=O)NCCS(N)(=O)=O)c2C2CC2)cc1`, the INHIBITION was found to be 58.5%. To `N#Cc1nc(COc2ccc3c(c2)OCO3)oc1N1CCCC1` belongs 45.2%.

As to `CCC1COCCN1C(=O)NCc1cccc(-c2cnn(C)c2)c1` (stereo unspecified), the INHIBITION is 21.2%.

On to `CC1CN(C)CCN1CC(=O)NCCOc1ccc2c(c1)OCO2` (stereo unspecified), for which the INHIBITION is 18.7%.

Take `Cc1ccc(N2CCCc3sc(C(=O)NCc4cccnc4)nc32)nn1`: the INHIBITION is reported as 63.5%. To `COc1cc(C(=O)N2C[C@@H]3CC[C@H]2CN(Cc2cscn2)C3)ccn1` belongs -16.3%. With `COc1ccccc1C1(O)CCCN(C(=O)c2ccnn2C(C)C)C1` (stereo unspecified), the INHIBITION is recorded as -24.4%. As for `CC(C)OCCC(=O)NCCC(=O)N1CCN(c2ccccn2)CC1`, the figure is 14.2%. To `O=C(CCc1cc(O)no1)N1CCC(Cc2ccc(F)cc2)CC1` belongs -3.12%; to `Cc1cc(C2CCCCN2C(=O)c2ccsc2)nc2nccn12` (stereo unspecified), 71.3%.

Consider `NC(=O)C1CCN(C(=O)c2cc(-n3cnnn3)ccc2Cl)CC1`, for which the INHIBITION amounted to 28.4%. As for `CC(C)c1noc(-c2ccc(N(C)C3CCOCC3)nc2)n1`, the figure is -61.1%; as for `CCn1ccnc1CN1CCCN(C(=O)c2csc(C)n2)CC1`, -1.55%. As for `Cc1noc(C(C)N2CCN(CCc3ccncc3)CC2)n1` (stereo unspecified), the figure is -11.9%; as for `COc1cccc(C2CN(CCc3ccncc3)CCO2)c1` (stereo unspecified), 10.5%.

As for `CCOc1ccc(C2c3c(N)nc(SC)nc3N=C3COC(=O)C32)cc1` (stereo unspecified), the INHIBITION is reported as -44.5%. As for `COc1ccc(-c2ccc(C(=O)N3CCOCC3CC(=O)O)o2)cc1` (stereo unspecified), the figure is 1.71%; as for `CCCNC(=O)CN1CCN(c2nc(CC)ns2)CC1`, -23.2%; as for `c1cc(-c2cn[nH]c2)ccc1CN1CCNCC1`, 14.6%. As for `COc1ccccc1CNC(=O)c1[nH]ncc1Cl`, the figure is 46.6%; as for `Cc1ccc(NC2CCN(C(=O)c3cccc4[nH]ncc34)CC2)nn1`, 55.4%.

As to `CCN(CC)CC1CCN(Cc2ccn(C)c(=O)c2)CC1`, the INHIBITION was found to be -18%. Consider `O=C(NCCn1cccn1)Nc1cc(C(=O)N2CCOCC2)ccc1Cl`, for which the INHIBITION was found to be 45.2%. On to `O=C(NCc1cccnc1)C1=NN(c2ccccc2)C(=O)CN1`, for which the INHIBITION was found to be -19.2%. For the compound `CC(C)(C)c1nc(CN2CCC(c3nc4cc(Cl)ccc4o3)CC2)no1`, the INHIBITION came out at 56.9%. As for `Cc1cnc(C)c(N2CCN(Cc3ccc(C)c(C)c3)CC2)n1`, the figure is 75%; as for `Cc1cc(C(=O)N2CCCC2c2nc(O)cc(C(C)C)n2)on1` (stereo unspecified), 51.5%.

On to `CC(C)N(Cc1ccccn1)C(=O)CCC(=O)c1ccc(F)cc1F`, for which the INHIBITION is on record as 36.9%. To `Cn1cnc2c1C(COCc1ccccc1)N(Cc1ccccn1)CC2` (stereo unspecified) belongs 18.5%. To `CCCN1CCCC1Cn1nc(C)cc1C` (stereo unspecified) belongs 34.35%; to `O=C(NC1CCCC1)c1ccc(C2CCCNC2)nc1` (stereo unspecified), -17.7%. To `CC(=O)N1[C@H](Cn2cncn2)C[C@@H]2CN(Cc3ccccn3)CC[C@@H]21` belongs 34.1%; to `CC(C)c1nc(CN(C)C2CCN(CCc3ccncc3)C2)no1` (stereo unspecified), -16%. In the case of `Cc1nc2ccccc2nc1CN1CCn2nc(CCC(=O)O)cc2C1`, the INHIBITION is recorded as 36%.

As for `COc1cc(-c2n[nH]c(CO)n2)cc(OC)c1OC`, the INHIBITION amounted to 17.1%. To `COc1cccc(-c2n[nH]c3c2CN(C(=O)c2ccncc2)CC3)c1` belongs -4.91%; to `O=C1CCSCC(C(=O)N2CCCC2)N1` (stereo unspecified), 38.5%.

For `Oc1cc(C2CCCCN2C2CCCC2)nc(-c2ccncc2)n1` (stereo unspecified), the INHIBITION was 16.5%. As for `CC(C)N1c2sc(-c3ccsc3)nc2CC1C(=O)NC1CC1` (stereo unspecified), the figure is 26.5%; as for `CCn1nc(C)c2nc(C)nc(NCCCn3cccn3)c21`, 39.1%. For `Cc1ccc(C(=O)N2C[C@@H]3COC[C@]3(COc3cccnc3)C2)cn1`, the INHIBITION amounted to 23.9%. With `O=c1c2ccc(C(F)(F)F)cc2ncn1CCCN1CCCCC1CO` (stereo unspecified), the INHIBITION is 56.6%. `Cc1nccn1-c1ccc(CNS(=O)(=O)N2CCCCC2C)cn1` (stereo unspecified): the INHIBITION was determined as 43.9%.

On to `CC(C)Cc1cc(C(=O)NCCN2CCCS2(=O)=O)[nH]n1`, for which the INHIBITION is recorded as -36.385%. To `CC(C)(C)Cc1nnc(NCc2ccsc2)o1` belongs 53.4%; to `CCc1nnc(Nc2cccc(C3CCN(c4cnccn4)CC3)n2)s1`, 36.4%. As for `Clc1ccccc1CCN1CCN(c2ccc3nncn3n2)CC1`, the figure is 72.8%; as for `CCSc1ccccc1C(=O)NCCN1CCC(c2cccs2)CC1`, 38%; as for `O=C(NC1CC1)N1CCCC2(CCCCN2)C1` (stereo unspecified), 13.7%. Consider `CC(C)OCCCN(Cc1ccncc1)Cc1cccc(F)c1`, for which the INHIBITION is listed as 43.6%.

These data come from ChEMBL document CHEMBL4513216, “Probing the Open Global Health Chemical Diversity Library for Multistage-Active Starting Points for Next-Generation Antimalarials” (ACS Infect Dis, 2020).
